# This excerpt belongs to a sample that is enriched for hits.
# GluA2 TARP mod: modulates AMPAR-stargazin complexes; O88602+P19491; HEK293 GluA2+stargazin, membrane potential dye (FDSS), glutamate EC50; hits were called plate by plate, in both directions; calls only at 30 µM; hit rate 3.5% among 40,000; AID 1259245;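 active = any of four per-well response measures lying three or more SD from its plate-wide compound average, in either direction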
# Target sequence (O88602 whole entry, looked up): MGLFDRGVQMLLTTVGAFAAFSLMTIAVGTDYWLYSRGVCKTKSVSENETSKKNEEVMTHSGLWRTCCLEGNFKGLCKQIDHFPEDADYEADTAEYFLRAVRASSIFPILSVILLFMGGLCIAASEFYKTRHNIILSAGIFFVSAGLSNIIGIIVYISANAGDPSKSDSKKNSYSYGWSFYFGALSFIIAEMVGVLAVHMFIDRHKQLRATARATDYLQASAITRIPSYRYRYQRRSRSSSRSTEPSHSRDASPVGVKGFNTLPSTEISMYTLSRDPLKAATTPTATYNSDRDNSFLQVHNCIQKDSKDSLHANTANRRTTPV
# Target sequence (P19491 whole entry, looked up): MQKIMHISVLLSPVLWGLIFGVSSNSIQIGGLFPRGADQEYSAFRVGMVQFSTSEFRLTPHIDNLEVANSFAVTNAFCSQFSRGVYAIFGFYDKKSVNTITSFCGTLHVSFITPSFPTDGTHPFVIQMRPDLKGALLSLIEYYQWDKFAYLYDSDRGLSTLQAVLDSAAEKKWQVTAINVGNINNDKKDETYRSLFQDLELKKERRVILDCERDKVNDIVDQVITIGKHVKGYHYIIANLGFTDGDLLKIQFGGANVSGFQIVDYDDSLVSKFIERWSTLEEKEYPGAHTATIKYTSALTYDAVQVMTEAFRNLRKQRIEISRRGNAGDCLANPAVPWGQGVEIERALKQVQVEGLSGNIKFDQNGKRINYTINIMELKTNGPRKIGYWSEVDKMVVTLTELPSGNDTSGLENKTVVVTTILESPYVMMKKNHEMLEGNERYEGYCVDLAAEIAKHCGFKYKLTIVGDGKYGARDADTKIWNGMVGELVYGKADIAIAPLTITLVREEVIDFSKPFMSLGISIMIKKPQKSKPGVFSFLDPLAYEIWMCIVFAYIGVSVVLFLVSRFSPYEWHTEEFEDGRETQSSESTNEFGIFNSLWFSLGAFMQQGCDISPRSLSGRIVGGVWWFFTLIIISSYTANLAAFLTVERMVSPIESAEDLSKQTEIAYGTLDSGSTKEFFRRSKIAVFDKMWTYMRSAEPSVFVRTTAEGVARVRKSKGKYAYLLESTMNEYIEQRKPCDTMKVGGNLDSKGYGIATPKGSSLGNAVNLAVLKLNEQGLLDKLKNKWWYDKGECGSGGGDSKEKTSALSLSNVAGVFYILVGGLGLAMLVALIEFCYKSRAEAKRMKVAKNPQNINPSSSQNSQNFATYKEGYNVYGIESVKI
# GIRK2 activator: Activates human GIRK2-containing potassium channels; activation (% efficacy), % for hits at 37.5 µM; AID 1259324; 34,000 tested, under 10 active; HEK293 GIRK2/NPY4 cells, thallium flux fluorescence; P48051;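 active = primary screen hit, no activity in plain HEK293 cells, and in GIRK2-only cells above 5% efficacy rising with concentration; inactive = the rest, including fluorescent compounds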;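 also: efficacy is normalized control-subtracted fluorescence 15 s after thallium addition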
# * hit, by the source's call; i = inactive; . = not tested or not shown; + = active, no number; ! = a repeat was not active.
SMILES,GluA2 TARP mod,GIRK2 activator
O=C(Nc1ccc(O)c(-c2nc3ccccc3s2)c1)c1ccno1,i,i
Cc1ccc(Cl)cc1NC(=O)Cn1c(C)cc(C)c(S(=O)(=O)c2ccccc2)c1=O,i,i
CC1=NN(c2ccccc2)C(=O)C1C(=O)c1ccc(S(=O)(=O)N(C)C)cc1 (centres undefined),i,i
CC(C)N1CCC(CNC(=O)C(=O)Nc2ccc(F)cc2F)CC1,i,i
CN(C)C(CNC(=O)Nc1ccccc1C(F)(F)F)c1ccccc1 (centres undefined),i,i
O=c1c2c3c(sc2ncn1/N=C/c1cccnc1)CCC3,+,.
CCc1ccccc1NC(=O)Cc1csc(SCC(=O)c2ccc(OC)cc2)n1,.,i
CCCN(CCC)S(=O)(=O)c1cc(C(C)C)c(C)cc1OC,i,.
Cc1ccc(C)c(Cn2c(=O)c3c(nc4n(CCCN(C)C)c(C)c(C)n34)n(C)c2=O)c1,i,i
CCCc1nc2ccccc2n1Cc1ccccc1OC,+,.
COc1ccc(OCC(=O)Nc2cc(C3CC3)nn2-c2nc(C(C)C)cc(=O)[nH]2)cc1,i,i
Cn1nc2c3c(cccc3c1=O)-c1ccccc1-2,+,.
COc1ccc(CC(=O)NCC(c2cccc3ccccc23)N2CCOCC2)cc1 (centres undefined),i,i
Cc1ccc(S(=O)(=O)NCCOc2ccc(-c3ccc(F)cc3)nn2)cc1C,+,i
O=C(NCCOc1ccc(F)cc1)C1CN(C(=O)c2c[nH]c3ccccc23)C1,i,i
O=C(Nc1cccc(-c2cnc3n2CCC3)c1)c1ccc(Br)o1,+,i
COc1ccccc1C(=O)Nc1ccc2c(c1)CCC(=O)N2Cc1ccccc1,i,i
Cn1c(=O)c2c(nc(N3CCOCC3)n2CCSc2ncccn2)n(C)c1=O,+,.
O=C(Nc1ccccc1NC(=O)c1ccc(Br)o1)c1ccccn1,.,i
CS(=O)(=O)N1CCCc2cc(NC(=O)c3ccccc3)ccc21,i,i
CC(Oc1ccccc1F)C(=O)N1CCN(c2ccc3nnc(-c4ccco4)n3n2)CC1 (centres undefined),+,i
Cc1ccccc1-n1ncc2c(=O)n(CC(=O)N3CCCCCC3)cnc21,i,.
COc1cc(C(=O)N(CCN2CCOCC2)c2nc3c(F)cc(F)cc3s2)cc(OC)c1OC,i,.
O=C(NCCOc1ccc(F)cc1)c1c(F)cccc1Cl,+,i
CC(=O)c1cccc(NC(=O)c2ccc(=O)n(Cc3cccc([N+](=O)[O-])c3)c2)c1,+,i
SMILES,GluA2 TARP mod,GIRK2 activator
COc1ccc(S(=O)(=O)NCc2ccccc2)cc1N(C)S(C)(=O)=O,i,.
O=c1[nH]c2sc3c(c2c(=O)n1-c1ccccc1)CCCC3,i,i
CCN1CCN(S(=O)(=O)CCNC(=O)c2cc3ccccc3o2)CC1,i,i
COc1ccc(N2CCN(CCCn3c(C)c(C)n4c5c(=O)[nH]c(=O)n(C)c5nc34)CC2)cc1,+,.
O=C(NCCCc1ccccc1)C(=O)Nc1ccc(N2CCCCS2(=O)=O)cc1,i,.
O=C(CCc1csc(NS(=O)(=O)c2ccccc2)n1)Nc1ccc(OC(F)(F)F)cc1,i,i
Cc1ccc(-n2nc3c(c2-n2cccc2)CN(C(=O)c2ccsc2)C3)cc1,+,i
COc1cc(/C=C/C(=O)Nc2nnc(C3CCCCC3)o2)cc(OC)c1OC,i,i
O=C(/C=C/c1cccs1)NCC1CCN(C(=O)c2ccccc2F)CC1,i,i
O=C(Cc1cc(-c2ccc(Cl)cc2)on1)Nc1ccc2c(c1)OCO2,i,i
CCc1ccc(Oc2cc(N3CCC(C(=O)NCc4cccc(Cl)c4)CC3)ncn2)cc1,i,i
CCCN1C(=O)NC2(CCN(C(=O)C3CCCCC3)CC2)C1=O,i,i
Cc1cccc(C)c1NC(=O)C(=O)NCC1CCN(C(C)C)CC1,.,i
COc1ccc(CCC(=O)Nc2sc(SCC(N)=O)nc2-c2ccccc2)cc1,i,i
FC(F)(F)Oc1ccc2nc(NCC3CCCO3)sc2c1 (centres undefined),i,i
O=C(NCCc1ccc(F)cc1)Nc1ccc([N+](=O)[O-])cc1,+,.
COc1cc(OC)cc(C(=O)NCC2CCN(C)CC2)c1,i,.
O=C(CC1CCCCN1S(=O)(=O)c1ccccc1)NC1CCCCC1 (centres undefined),+,.
CCCCOc1ccc(C(=O)Nn2cnc3c(cnn3C(C)(C)C)c2=O)cc1,i,.
COc1ccc(NC(=O)CSc2nc3ccccc3nc2N2CCOCC2)cc1,i,i
Cc1ccnc(NS(=O)(=O)c2ccc(NC(=O)c3nc(-c4cnccn4)no3)cc2)n1,i,i
Cc1nc(NCC2CCCO2)nc(NC2CCCCC2)c1[N+](=O)[O-] (centres undefined),+,i
O=C(NCc1ccc2c(c1)OCO2)C(=O)NCc1ccc(F)cc1F,i,i
CCN1CC(c2nc3ccccc3n2Cc2c(Cl)cccc2Cl)CC1=O (centres undefined),+,.
COc1ccc(-c2nnc(NC(=O)c3ccc(OC)c(OC)c3)o2)c(OC)c1,i,.
SMILES,GluA2 TARP mod,GIRK2 activator
COc1cc(OC)cc(C2=NC3(CCCC3)N=C2SCC(=O)Nc2ccccc2)c1,+,i
COc1ccc(-c2ccc(C)c(NS(=O)(=O)c3ccc(NC(=O)C(C)C)cc3)c2)nn1,+,i
Cn1cc(C(=O)N2CCCCCC2)cc(NC(=O)c2ccccc2Cl)c1=O,+,.
O=C(c1ccccc1)c1ccc(OCC(O)CNc2ccc(F)cc2)cc1 (centres undefined),+,i
COc1cc([N+](=O)[O-])ccc1NC(=O)c1ccc(=O)n(Cc2ccccc2)c1,+,i
CCCC(=O)NNC(=O)c1ccc(=O)n(Cc2ccc(Cl)cc2)c1,i,i
COc1ccc(-n2c(C)cn3c4c(=O)n(CC(C)C)c(=O)n(C)c4nc23)c(OC)c1,i,.
NC(=S)c1cc2ccc(O)cc2oc1=O,i,.
Cc1n[nH]c(C)c1S(=O)(=O)N1CCC(Cn2c(C)nc3ccccc32)CC1,i,i
COc1ccccc1CCNC(=O)CC1CCCCN1S(=O)(=O)c1ccccc1 (centres undefined),i,.
Cc1cc(C)n(CCNC(=O)Cn2c(-c3cnccn3)nc3ccccc32)n1,i,i
Cc1ccccc1N1C(=O)CC(c2cn(Cc3ccccc3)c3ccccc23)C1=O (centres undefined),+,.
O=S(=O)(NC1CCCC1)c1cccc2cnccc12,+,i
COc1ccccc1-c1cnn2c(NCCc3ccccc3)cc(C)nc12,+,i
COc1ccc(S(=O)(=O)c2cc3cc(Br)cc(Br)c3oc2=O)cc1,i,i
COc1ccc(NC(=O)c2nn(-c3ccc(F)cc3)cc2OC)cc1,i,i
COc1cc([N+](=O)[O-])cc2sc(NC(=O)c3ccc(S(=O)(=O)N(C)C4CCCC4)cc3)nc12,+,.
CCCOc1ccc(/C=C/C(=O)Nc2ccc(N(C)C)cc2)cc1,i,.
Cc1cccc(NC2SC(=O)N(Cc3ccccc3)C2=O)c1 (centres undefined),+,i
CC(=O)CC1(O)C(=O)N(CCOc2ccc(C(C)(C)C)cc2)c2ccccc21 (centres undefined),+!,i
CC(=O)N1CC(C(=O)Nc2ccc(S(=O)(=O)Nc3ncccn3)cc2)C1,i,i
COc1ccc(-n2nnc(C(=O)OCc3cccc(OC)c3)c2C)cc1,i,.
CCCc1c(C(=O)Nc2ccc3c(c2)C(=O)OC3)nnn1-c1ccccc1,i,i
Cc1ccc(Cl)cc1NC(=O)C(=O)NCC1(O)CCOCC1,i,i

# Source: PubChem (several laboratories)
